Assay results: the supplement of paper PMC6555819

Assays:
Assay in all cases: PBM binding z-score (relative to random genomic background probes); higher = stronger binding; sequences stand for … in GC…GCGATTGACAGCGTAGAATGAAGG
[1] = tested on: RARb homodimer (NR concentration 270 nM)
In short: (§1)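 On custom Agilent 4×180K arrays, double-stranded probes with 34-nt variable regions carried direct-repeat seeds, single-nucleotide variants, half-site ablations or random human genomic background. Ligand-free nuclear receptor dimers were applied for 1 h, and binding was read with antibodies against each partner (one per run). Binding z-scores come from regression-normalized fluorescence, with the random background probes as reference.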

[2] = tested on: RARg:RXRa (NR concentration 270 nM, RXRa partner concentration 90 nM)
In short: as §1

[3] = tested on: RARg homodimer (NR concentration 270 nM)
In short: as §1

[4] = tested on: RXRa DBDmut IVT, anti-RXR (DBD mutation: RXRa K156A/R161A, NR concentration 90 nM)
In short: as §1

[5] = tested on: RXRa homodimer (NR concentration 180 nM)
In short: as §1

[6] = tested on: THRa:RXRa (NR concentration 90 nM, RXRa partner concentration 90 nM)
In short: as §1

[7] = tested on: THRa homodimer (NR concentration 90 nM)
In short: as §1

[8] = tested on: VDR homodimer (NR concentration 270 nM)
In short: as §1

Sequence	PBM binding z-score [1]	PBM binding z-score [2]	PBM binding z-score [3]	PBM binding z-score [4]	PBM binding z-score [5]	PBM binding z-score [6]	PBM binding z-score [7]	PBM binding z-score [8]
TTTTGTAGATCAACAGGAGGTTAAGAAAGATCGA	0.787	1.04	0.47	-0.291	1.23	1.23	0.167	0.336
TCTATTACTTGATTAGGGCAACCGAAACAGCGGA	0.543	0.675	0.616	1.1	0.781	0.792	0.73	0.603
CCTAGCAAGCCAGGGTCACTCAAGCATTTCGCTT	2.62	2.97	2.62	0.907	3.86	3.03	1.1	1.69
ATATGTAGGTTATCGGGTCATGCAGTTTGCGCAT	3.1	3.43	2.66	0.921	3.76	3.54	3.02	3
ACAGACAGGTGAGTGAAGGTAACTCAGCTGGACG	0.005	0.297	0.64	-0.506	0.428	1.51	-0.394	-0.355
CGTCAAGGTTCAAGGTAACGTAACAGAAAGCAGC	1.73	3.11	2.71	4.1	3.11	2.61	1.01	3.6
CATTACGGGTCACTCCAGGTTATAGCATCGGAGT	3.31	4.59	4.57	1.53	4.65	5.06	0.963	1.83
ACTATTAGTTGAGACGACGGCAACCGATAGGTTG	-0.491	0.00753	0.223	-0.0527	0.0138	-0.529	-0.596	-0.117
GCTGCTAGGTCAACCGATGGTCAGCTAAAGCTCG	3.51	5.42	5.15	1.31	3.11	2.71	0.689	-0.333
GCTCGGAGGACAAGGTCAGAACTTTGTCCGTAGA	2.83	3.15	3.26	0.38	2.6	2.67	0.989	0.595
CCTGCTAGGTCAATGGACAGCTAAAGCAGCTCGC	2.51	3.34	4.17	1.5	1.8	1.95	0.0455	0.153
GCTGCTAGGTCAGGTTGGTCAGCTCACGGGTACG	2.66	2.78	3.52	0.658	1.28	1.84	0.901	0.536
TGAACGAGGTTATAAGATCAGGGAACGTTGCAAA	0.253	1.53	1.1	0.444	2.02	1.43	-0.282	0.372
ACTATTAGTTGAGACGATGGCAACCGATAGGTTG	-0.57	0.459	0.26	0.0509	0.0596	-0.111	-0.705	0.236
CTCGAAAGGTCGTGCTCAGGCGAGTATACCAAAC	2.65	4.35	3.64	1.3	4.75	2.88	-0.037	0.812
CAGCCTAGGTCAGGGCCGGTATAGGAGGAACGTT	2.41	3.04	3.86	-0.785	1.56	1.88	0.2	-0.454
TGAATGAGGTTATAGATCAGGGAACGTGGCGTCG	0.339	1.36	1.02	0.491	2	2.05	0.416	0.618
GCTAGTTGCTCAGTAAAAGGTCACACACCGGTCG	5.11	4.7	4.02	0.441	5.17	3.61	1.73	1.14
CGTCCAAGGTCAATGATAGGTCAGTGAAAGCATT	4.99	7.81	7.06	3.55	6.04	4.03	2.44	2.61

Sequence	PBM binding z-score [1]	PBM binding z-score [2]	PBM binding z-score [3]	PBM binding z-score [4]	PBM binding z-score [5]	PBM binding z-score [6]	PBM binding z-score [7]	PBM binding z-score [8]
GCTAGTTGGTCAGAAAAAGGTCACACACCGGTCG	5.21	5.28	4.72	0.268	4.82	3.52	1.44	1.71
ATATGTAGGTTACATCCGGGTGATTCAGGCTATG	0.887	1.19	1.11	0.378	1.27	2.07	0.9	0.101
CCGAGTAGGTTATGGGGCATTCAAGCAACGGTGA	0.855	0.557	0.579	0.355	0.617	0.205	0.0762	0.0962
CGTACAAGGTCAATGCTAGGTCAGTGAAAGCATT	5.18	7.9	7.1	3.82	6.04	4.45	3.05	3.22
GATACAGGGTCAGCTAGAGGCCAAAGTATGGAAA	3.52	7.25	5.27	1.21	4.76	3.25	0.447	1.3
TCTAGCAGACCAGAGGGTCACTCAAGAGGTACGG	2.18	1.95	1.42	-0.0475	2.19	1.43	-0.387	0.415
CCTTACGGGTCAAGGTTCTAGCACGGGTGGTACG	3.2	4.78	4.47	0.551	4.96	2.39	0.0737	1.51
CCTTACGGGTCAATGTTATAGCACGGGTGGTACG	2.54	4.03	3.85	0.842	4.04	1.85	-0.227	0.834
ATACCAAGGTGATCGTGAGGTCGTTGGTACTAAC	1.55	2.1	0.722	0.424	1.5	3.39	2.22	2.96
AGAACGAGGGCAATGAGTTGATTGCACGGGTGGC	0.636	0.81	1.23	1.88	0.475	0.794	-0.344	3
TCGAGCAGGTTAGTCGGGGCATTCAGCCAACATA	0.497	-0.142	-0.25	-0.118	-0.199	1.21	-0.236	0.432
CGAACGAGAGCATGAGTTGATAGCAAATGCCGAT	-0.657	-0.0472	0.132	0.193	-0.065	-0.724	-1.07	0.244
CAGTCTAGGTCAGGGCCAGTATAGGAGGAACGTT	2.84	3.02	3.96	0.701	1.55	2.42	1.52	0.322
CGTCCAAGGCCAGCAGGTCAGTGAAAGCGACGTG	2.34	1.85	2	-0.479	0.648	1.3	0.193	-0.465
CCTATCAGTTGACCATAAGGGCAACCGAAGCTCG	1.93	1.48	1.03	0.139	0.916	1.98	1.26	0.554
AGAACGAGGGCAATGAGTTGATAGAACGGGTGGC	0.861	1.14	1.61	2.13	0.744	0.969	-0.182	2.82
TCGTGTAGGTTAGGGGCATTCAGAATGGCGTCGA	1.37	0.648	0.819	1.09	0.961	1.3	0.787	0.922
GATACAGGCTCAGCTAGAGGCCAGAGTATGGAAA	-0.469	-0.109	-0.0931	-0.906	-0.529	-1.13	-0.801	-0.924
CGAACTACGTCAAGGACAGTGAATCTCCGCACGC	0.242	-0.205	0.151	0.114	0.0152	1.67	1.13	0.0374

Sequence	PBM binding z-score [1]	PBM binding z-score [2]	PBM binding z-score [3]	PBM binding z-score [4]	PBM binding z-score [5]	PBM binding z-score [6]	PBM binding z-score [7]	PBM binding z-score [8]
TTACCCAGGTGAAAGGTCGTTGATGCACGCCTTG	2.56	3.48	1.53	0.677	4.51	3.2	1.26	1.66
CCTACTGGGCCAAGGTCATTGGTCAGTCAAAGCA	3.51	3.85	3.86	0.988	3.73	3.48	2.62	3.41
TCTCGGAGGACACGAAGTTCAGAGCTTTCCAGAG	2.07	1.17	2.04	1.08	0.47	1.72	0.372	2.38
CCGACTGGGGCAAGGTGACCATAACGCACAGCCA	1.11	0.469	0.934	-0.745	0.419	0.718	0.18	-0.459
TTACCAACGTGAAGGTCGTTGATCCCTCTGTAGA	1.24	0.301	0.15	0.665	1.17	1.04	0.438	1.3
CCTTATGGGTCAAGGTTATAGCACGGGTGGTACG	2.91	4.01	4.26	0.11	3.78	2.22	0.64	1
CGAATTAGGTCATTGACAGGACAGTGAATAGTAA	2.68	4.6	4.22	2.69	2.53	3.33	1.54	1.22
TCGAGTAGGTGACCAATGGGGCATTCAGCTTTCT	0.62	0.353	0.0885	-0.0137	0.185	-0.147	-0.979	-0.776
ATTACAGGGTCATCGTAGGCCAGAGTACGCACAG	3.91	5.86	5.41	3.6	6.79	4.86	1.78	3.83
CCTACTGGGCCAAGGTCATTCATCAGTCAAAGCA	3.52	3.84	3.48	1.7	3.42	3.44	2.53	3.56
CCTGGTTGGTCAGGAGGTCACACACCGGATATGA	4.02	4.98	4.31	0.0446	4.57	3.37	2.1	2.44
CCTTACGGATCAAGGTTATAGCACGGGTGGTACG	0.857	0.538	0.518	-0.178	0.793	1.16	0.694	0.886
CAAACTAGGTCAAGGGTCAAAGTCGAGCCAACCA	4.7	7.41	6.13	2.47	8.6	4.36	1.45	3.15
GCTTGTAGATCAAGTTTAAGAAAGACTAAGCTAA	-0.242	-0.195	-0.0872	0.649	-0.236	-0.0932	-0.618	0.27
CGTCCAAGGTCAGAGAGGTTAGTGAATGCCGAGT	3.85	4.7	5.08	2.6	3.73	3.45	1.87	2.96
CCTCGGAGGACTGAAGGTCAGAGCTGTCCGCTTT	2.67	2.13	1.87	-0.27	1.46	1.66	-0.417	-0.325
ACTAGCAGGCCAAGTTAGGGTCACTCAAACAAAG	3.53	4.02	2.89	-0.159	3.35	4.14	2.34	1.18
CAAACTAGGTCAAAGCTCAAAGTCGAGCCAACCA	2.4	4.14	4.25	1.91	3.7	2.39	0.666	0.583
